In PubChem BioAssay (NCATS):
Records with an inconclusive call do not appear. Activity calls are given as the source filed them. Unless noted, the call rests on the fitted dose curve; in most records, active means well fitted curve in either direction with a large enough effect (not every such curve was filed as active); inconclusive means small, poorly fitted or top-dose-only effect, or another doubt; inactive means flat fitted curve, though single readings scatter.

Assays:
[1] = AP1 Signaling Pathway (AID 357); further: on the % scale 0 is the no-effect control and ±100 the full control effect
Procedure, shortened: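 ME-180 cells with beta-lactamase reporter under AP-1 response element, stimulated with EC50 EGF; compounds tested in titration series, 5 h at 37 °C. CCF4 substrate added 2.5 h at room temperature; 460/530 nm emission ratio gave %activity and AC50.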

[2] = molecular target: Cytochrome P450 1A2 (Homo sapiens) (UniProt P05177); assay: p450-cyp1a2 (AID 410; calls by dose curve; further: potency means the concentration at half of the fitted maximal effect;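 on activity change, negative = inhibition: -100% = full effect of reference inhibitor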)
Procedure, shortened: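 Human CYP1A2 (20nM) demethylated Luciferin-ME at its Km (100uM) in 100mM KPO4. After 10 min compound preincubation, NADPH regeneration ran the reaction 60 min at room temperature. Luciferin was read by luminescence, normalized to 57 uM furafylline.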

[3] = NFAT Signaling Pathway (AID 444); settings: Jurkat NFAT-bla M1, carbachol, beta-lactamase ratio, 5 h; at 17.2 µM (top of the series) unless noted;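 further: carbachol stimulus at about its EC50 of 1 µM final; on the % scale 0 is the no-effect control and ±100 the full control effect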
Procedure, shortened: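 Jurkat cells carrying an NFAT-driven β-lactamase reporter and co-transfected muscarinic M1 receptor were treated with compound plus carbachol (1 uM final, an EC50 level) for 5 h at 37 °C. CCF4 loading followed for 1 h at RT; 460/530 nm ratio gave %activity.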

[4] = Stat Signaling Pathway (AID 446);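 further: ME-180 cervical cancer cells given 40 pM IL-6 alongside compound; SIE-controlled beta-lactamase reporter measured as 460/530 nm FRET emission ratio; on the % scale 0 is the no-effect control and ±100 the full control effect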
Procedure, shortened: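 ME-180 SIE-bla cells; overnight plating; cpd + IL-6 40 pM, 5 h, 37 C; LiveBLAzer 2.5 h RT; 460/530 nm emission ratio. Normalized to 300 pM IL-6 and 125 nM JAK inhibitor controls.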

[5] = molecular target: Mitogen-activated protein kinase 10 (Mus musculus) (UniProt Q61831); assay: JNK3 AlphaScreen Assay (AID 530);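 further: kinase came from lysate of stimulated human HepG2 cells; signal reports phosphorylation of biotinylated GST-cJun 1-79 at Ser73 with 10 µM ATP; on the % scale 0 is the no-effect control and ±100 the full control effect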
Procedure, shortened: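 JNK3 came from HepG2 lysates pre-activated with IL-1beta and TNF-alpha and phosphorylated biotinylated GST-cJun (1-79) at 10 uM ATP, pH 7.6, room temperature. Compounds were titrated. AlphaScreen signal used anti-phospho-cJun (Ser73) antibody.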

[6] = molecular target: 3',5'-cyclic-AMP phosphodiesterase 4B (Homo sapiens) (UniProt Q07343); assay: qHTS Assay for Inhibitors of PDE-IV (AID 607; active means well fitted activation curve with a large enough effect in the main read-out, with a control signal flat, not every such curve was filed as active; further: % of control where 0% means no effect)
Procedure, shortened: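 ACTOne HEK293 cells carry a modified cAMP-gated CNG channel and express endogenous PDE4; plated 1000 cells/well, compounds up to 22.9 uM final. Membrane-potential dye fluorescence (ex 535/em 590) was read; parental cells received 10 uM forskolin + 100 uM RO 20-1724.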

[7] = qHTS Assay for Lipid Storage Modulators (AID 1519; calls by dose curve); settings: Drosophila S3 cells, BODIPY lipid droplet/cell ratio, laser cytometry, cells loaded with oleic acid; for activity change, negative = inhibition: at 25.7 µM (top of the series)
Procedure, shortened: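 Cells seeded at 5,000 per well were treated with compounds over a concentration series and loaded with oleic acid (400 uM, as added). Lipid droplet fluorescence (488 nm excitation, 500-530 nm channel) was read by laser-scanning cytometry and normalized to 20 uM Triacsin C.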

[8] = molecular target: Glucocorticoid receptor (Homo sapiens) (UniProt P04150); assay: GR-GFP Redistribution (AID 450;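 active means compounds whose dose series gives a full or clear partial fitted curve of increased nuclear translocation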; further: potency means the concentration at half of the fitted maximal effect); settings: U2OS GR-GFP nuclear translocation, laser cytometry, 2 h
[9] = molecular target: Glucocorticoid receptor (Homo sapiens) (UniProt P04150); assay: GR-EFC Redistribution (AID 451; calls by dose curve; further: potency means the concentration at half of the fitted maximal effect); settings: CHO-K1 GR-EFC translocation, beta-gal luminescence, 2 h
Procedure, shortened: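 CHO-K1 cells stably expressing nuclear-localized β-gal enzyme acceptor and GR fused C-terminally to the enzyme donor fragment; ligand-driven nuclear translocation restores β-gal by complementation. Compounds titrated up to 46 uM final, 2 h at 37 °C; luminescence read.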

[10] = molecular target: Ubiquitin carboxyl-terminal hydrolase 1 (Homo sapiens) (UniProt O94782); assay: Inhibitors of USP1/UAF1: Pilot qHTS (AID 504865; active means well fitted curve in the direction sought with a large enough effect; an effect the other way counts as inactive or inconclusive;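 further: rhodamine fluorescence freed from ubiquitin-rhodamine substrate followed over time; top concentration of the series differs between compounds; on the % scale 0 is the no-effect control and ±100 the full control effect; nearly all actives have a fitted effect of over 35% in size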)
Procedure, shortened: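 Enzyme-free wells gave the negative control, while test wells held 1nM USP1/UAF1 preincubated with compound for 15 min at room temperature. Ub-Rho at 150nM final started the reaction, and fluorescence at 480/540 nm was recorded kinetically.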

[11] = molecular target: ATP-dependent 6-phosphofructokinase (Trypanosoma brucei brucei) (UniProt O15648); assay: qHTS Assay to Find Inhibitors of T. brucei phosphofructokinase: hit validation (AID 492961; active means well fitted curve in the direction sought with a large enough effect; an effect the other way counts as inactive or inconclusive)
Procedure, shortened: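 Reaction: 0.1 M triethanolamine pH 8.0, 5 mM MgCl2, F6P 0.5 mM, ATP 0.1 mM, PFK 1.25 nM, 45 min RT. Read-out: ADP-Glo luminescence. Analysis: concentration-response fits, classed by r2 and efficacy.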

[12] = test system: C2A; assay: qHTS profiling for inhibitors of Plasmodium falciparum proliferation (AID 504749; active means well fitted curve in the direction sought with a large enough effect; an effect the other way counts as inactive or inconclusive; further: nearly all actives have a fitted effect of over 60% in size; further: potency means the concentration at half of the fitted maximal effect;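 on activity, negative = inhibition: 0% = DMSO vehicle and full inhibition = artemisinin control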); settings: P. falciparum in erythrocytes, SYBR Green DNA, 72 h; series mostly up to 12.8 µM
Procedure, shortened: (§1)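 P. falciparum-infected erythrocytes (0.3% parasitemia, 2.5% hematocrit final) were exposed to compounds for 72 h at 37 C in 5% CO2, then lysed with SYBR Green buffer overnight at room temperature; parasite DNA fluorescence was normalized to artemisinin and DMSO controls.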

[13] = test system: CP191; assay: as above; settings: P. falciparum in erythrocytes, SYBR Green DNA, 72 h; series mostly up to 12.8 µM
Procedure, shortened: as §1

[14] = test system: CP256; assay: as above; settings: P. falciparum in erythrocytes, SYBR Green DNA, 72 h; series mostly up to 12.8 µM
Procedure, shortened: as §1

[15] = test system: FAB9; assay: as above; settings: P. falciparum in erythrocytes, SYBR Green DNA, 72 h; series mostly up to 12.8 µM
Procedure, shortened: as §1

[16] = test system: JCK; assay: as above; settings: P. falciparum in erythrocytes, SYBR Green DNA, 72 h; series mostly up to 12.8 µM
Procedure, shortened: as §1

[17] = test system: SC27B; assay: as above; settings: P. falciparum in erythrocytes, SYBR Green DNA, 72 h; series mostly up to 12.8 µM
Procedure, shortened: as §1

[18] = as above; settings: P. falciparum in erythrocytes, SYBR Green DNA, 72 h; at 12.8 µM (top of the series); parasite line A
Procedure, shortened: as §1

[19] = test system: CP217; assay: as above; settings: P. falciparum in erythrocytes, SYBR Green DNA, 72 h; series mostly up to 12.8 µM
Procedure, shortened: as §1

[20] = test system: CP250; assay: as above; settings: P. falciparum in erythrocytes, SYBR Green DNA, 72 h; series mostly up to 12.8 µM
Procedure, shortened: as §1

[21] = measured here: cell count channel max response
[22] = measured here: lipid channel max response

Cytochrome P450 1A2 (Homo sapiens), sequence (P05177 whole entry, looked up): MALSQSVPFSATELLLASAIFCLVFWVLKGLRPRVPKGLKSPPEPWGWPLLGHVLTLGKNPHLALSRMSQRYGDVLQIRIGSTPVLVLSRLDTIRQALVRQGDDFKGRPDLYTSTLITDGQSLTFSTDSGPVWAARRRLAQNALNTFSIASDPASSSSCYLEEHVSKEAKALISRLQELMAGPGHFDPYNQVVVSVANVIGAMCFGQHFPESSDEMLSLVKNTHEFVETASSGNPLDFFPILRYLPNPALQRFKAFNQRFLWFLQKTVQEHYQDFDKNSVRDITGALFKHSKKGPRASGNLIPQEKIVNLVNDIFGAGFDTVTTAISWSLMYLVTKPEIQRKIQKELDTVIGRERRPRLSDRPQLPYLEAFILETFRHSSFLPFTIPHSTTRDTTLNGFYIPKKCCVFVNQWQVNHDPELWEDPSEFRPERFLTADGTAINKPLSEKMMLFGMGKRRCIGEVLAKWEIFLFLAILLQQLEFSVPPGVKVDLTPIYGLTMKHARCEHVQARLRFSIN
3',5'-cyclic-AMP phosphodiesterase 4B (Homo sapiens), sequence (Q07343 whole entry, looked up): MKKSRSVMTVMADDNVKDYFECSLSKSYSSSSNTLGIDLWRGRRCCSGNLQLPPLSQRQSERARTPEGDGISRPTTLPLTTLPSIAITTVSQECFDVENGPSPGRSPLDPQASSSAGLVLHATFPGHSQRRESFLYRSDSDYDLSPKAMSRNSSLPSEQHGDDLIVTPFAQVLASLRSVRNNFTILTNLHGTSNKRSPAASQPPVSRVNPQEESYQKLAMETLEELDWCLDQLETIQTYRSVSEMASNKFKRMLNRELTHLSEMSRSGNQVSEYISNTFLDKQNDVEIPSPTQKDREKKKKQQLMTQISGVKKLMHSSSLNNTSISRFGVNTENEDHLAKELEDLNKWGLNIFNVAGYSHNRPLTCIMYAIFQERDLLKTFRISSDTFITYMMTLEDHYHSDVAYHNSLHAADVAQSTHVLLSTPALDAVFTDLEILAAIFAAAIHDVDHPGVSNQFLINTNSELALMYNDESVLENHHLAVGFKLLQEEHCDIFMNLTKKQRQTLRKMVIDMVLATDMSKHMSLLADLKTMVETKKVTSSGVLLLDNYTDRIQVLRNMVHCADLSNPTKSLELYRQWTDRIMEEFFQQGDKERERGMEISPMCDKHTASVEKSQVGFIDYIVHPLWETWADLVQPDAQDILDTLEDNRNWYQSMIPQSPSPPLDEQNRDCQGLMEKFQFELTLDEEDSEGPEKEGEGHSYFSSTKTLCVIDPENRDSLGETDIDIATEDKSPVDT
Ubiquitin carboxyl-terminal hydrolase 1 (Homo sapiens), sequence (O94782 whole entry, looked up): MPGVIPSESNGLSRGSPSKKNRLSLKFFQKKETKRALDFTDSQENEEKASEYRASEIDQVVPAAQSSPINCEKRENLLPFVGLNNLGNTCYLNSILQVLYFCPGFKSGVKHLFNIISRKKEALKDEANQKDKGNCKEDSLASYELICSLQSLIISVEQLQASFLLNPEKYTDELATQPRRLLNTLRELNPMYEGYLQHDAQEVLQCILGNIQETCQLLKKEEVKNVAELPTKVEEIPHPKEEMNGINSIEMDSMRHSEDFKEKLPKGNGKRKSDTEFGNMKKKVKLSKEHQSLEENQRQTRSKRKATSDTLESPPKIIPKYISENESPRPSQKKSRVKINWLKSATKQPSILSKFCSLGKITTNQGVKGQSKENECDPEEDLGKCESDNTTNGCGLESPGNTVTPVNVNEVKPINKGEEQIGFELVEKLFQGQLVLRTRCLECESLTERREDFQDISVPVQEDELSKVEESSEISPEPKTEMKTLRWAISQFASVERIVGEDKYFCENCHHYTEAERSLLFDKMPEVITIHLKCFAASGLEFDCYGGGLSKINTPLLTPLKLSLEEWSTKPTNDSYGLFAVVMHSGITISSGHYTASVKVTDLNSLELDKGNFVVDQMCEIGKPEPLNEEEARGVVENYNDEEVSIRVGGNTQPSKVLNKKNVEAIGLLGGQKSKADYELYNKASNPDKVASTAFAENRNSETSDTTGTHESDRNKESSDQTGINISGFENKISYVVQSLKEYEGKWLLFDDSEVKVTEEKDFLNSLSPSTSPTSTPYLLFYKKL
Glucocorticoid receptor (Homo sapiens), sequence (P04150 whole entry, looked up, the tested form may be a part): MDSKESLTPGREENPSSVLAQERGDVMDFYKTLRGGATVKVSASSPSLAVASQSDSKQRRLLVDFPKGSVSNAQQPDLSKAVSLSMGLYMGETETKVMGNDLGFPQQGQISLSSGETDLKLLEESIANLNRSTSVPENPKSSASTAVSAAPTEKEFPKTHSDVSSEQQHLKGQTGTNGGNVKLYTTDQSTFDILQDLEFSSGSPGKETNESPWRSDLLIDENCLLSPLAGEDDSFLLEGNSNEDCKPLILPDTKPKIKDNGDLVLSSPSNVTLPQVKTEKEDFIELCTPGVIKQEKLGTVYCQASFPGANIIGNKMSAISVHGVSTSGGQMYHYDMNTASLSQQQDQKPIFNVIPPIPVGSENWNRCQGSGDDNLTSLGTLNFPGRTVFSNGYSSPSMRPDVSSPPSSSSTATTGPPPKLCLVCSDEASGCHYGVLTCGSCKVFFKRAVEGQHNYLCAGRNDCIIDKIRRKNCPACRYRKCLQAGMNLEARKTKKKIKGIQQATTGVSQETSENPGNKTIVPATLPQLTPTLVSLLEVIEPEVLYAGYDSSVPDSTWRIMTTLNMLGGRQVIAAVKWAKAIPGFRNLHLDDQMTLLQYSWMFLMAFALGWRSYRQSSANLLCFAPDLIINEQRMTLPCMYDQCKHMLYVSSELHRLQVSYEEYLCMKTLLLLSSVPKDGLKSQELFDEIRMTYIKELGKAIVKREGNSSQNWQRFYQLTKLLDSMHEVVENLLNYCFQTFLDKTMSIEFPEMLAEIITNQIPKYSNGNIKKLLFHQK
ATP-dependent 6-phosphofructokinase (Trypanosoma brucei brucei), sequence (O15648 whole entry, looked up): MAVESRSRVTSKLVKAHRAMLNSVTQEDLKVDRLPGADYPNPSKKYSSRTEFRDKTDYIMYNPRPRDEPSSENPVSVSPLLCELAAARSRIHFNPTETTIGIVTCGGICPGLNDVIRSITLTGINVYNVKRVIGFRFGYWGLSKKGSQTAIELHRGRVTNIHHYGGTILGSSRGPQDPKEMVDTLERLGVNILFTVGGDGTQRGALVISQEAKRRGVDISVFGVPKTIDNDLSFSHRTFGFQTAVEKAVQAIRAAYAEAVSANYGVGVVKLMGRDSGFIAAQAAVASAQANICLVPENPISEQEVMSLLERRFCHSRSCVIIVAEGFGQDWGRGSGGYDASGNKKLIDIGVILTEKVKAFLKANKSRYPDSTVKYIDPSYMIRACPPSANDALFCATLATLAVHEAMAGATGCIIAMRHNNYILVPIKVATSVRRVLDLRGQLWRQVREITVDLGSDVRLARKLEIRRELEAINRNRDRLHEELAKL

O=C(O)[C@@H](O)[C@@H](O)[C@@H](O)[C@@H](O)C(=O)O (tested in a mixture with another compound)
-7.78%: max response [7, 22]
-10.9%: max response [7, 21]
inactive: outcome [1] | Potency [2] | activity change, negative = inhibition [3] -16.6% | outcome [4] | Potency [5] | outcome [6] | activity change, negative = inhibition [7] -0.616%

O=C(/C=C\C=C/c1ccc2c(c1)OCO2)N1CCCCC1
-1.9%: max response [7, 21]
active: Potency [2] 3.16 µM
inactive: outcome [1] | activity change, negative = inhibition [3] -3.46% | outcome [4] | Potency [5] | activity change, negative = inhibition [7] 2%
1.28%: max response [7, 22]

C[C@@]12CC3CC(N)(C1)C[C@@](C)(C3)C2
inactive: outcome [1] | Potency [2] | outcome [4] | Potency [8] > 20.6 µM | Potency [9] > 20.6 µM | Potency [5] | outcome [6] | activity change, negative = inhibition [7] -4.9% | Potency [10]
-3.32%: max response [7, 21]
-3.78%: max response [7, 22]

NC(=O)N/N=C\c1ccc([N+](=O)[O-])o1
active: Potency [2] 12.6 µM
-2.81%: max response [7, 21]
-1.91%: max response [7, 22]
inactive: outcome [1] | activity change, negative = inhibition [3] -5.34% | Potency [8] > 20.6 µM | Potency [9] > 20.6 µM | Potency [5] | outcome [6] | activity change, negative = inhibition [7] 0.117% | Potency [10]

OCCN1CCN(CCC=C2c3ccccc3Sc3ccc(Cl)cc32)CC1
inactive: outcome [1] | outcome [4] | Potency [8] > 20.6 µM | Potency [9] > 20.6 µM | Potency [5] | outcome [6] | activity change, negative = inhibition [7] -7.08% | outcome [11] | Potency [10] | Potency [12] | Potency [15] | Potency [16] | Potency [17]
active: Potency [2] 15.8 µM | Potency [13] 3.98 µM | Potency [14] 3.55 µM
-20.1%: max response [7, 22]
-13.2%: max response [7, 21]

C#C[C@]1(O)CC[C@@H]2[C@H]3CCC4=Cc5oncc5C[C@]4(C)[C@@H]3CC[C@@]21C
-23.2%: max response [7, 21]
inactive: outcome [1] | outcome [4] | Potency [8] > 20.6 µM | Potency [9] > 20.6 µM | Potency [5] | activity change, negative = inhibition [7] -2.17% | Potency [10]
active: Potency [2] 10 µM
-23.4%: max response [7, 22]

CNC[C@H](O)c1ccc(OC(=O)C(C)(C)C)c(OC(=O)C(C)(C)C)c1
inactive: outcome [1] | Potency [2] | outcome [4] | Potency [8] > 20.6 µM | Potency [9] > 20.6 µM | Potency [5] | activity change, negative = inhibition [7] 0.431% | outcome [11] | activity, negative = inhibition [18] -7.03% | Potency [12] | Potency [13] | Potency [19] | Potency [20] | Potency [15] | Potency [16] | Potency [17]
14.1%: max response [7, 21]
active: Potency [14] 10 µM
16.1%: max response [7, 22]

COc1cc2c(cc1OC)-c1cc3ccc(OC)c(OC)c3c[n+]1CC2
-8.72%: max response [7, 21]
-7.96%: max response [7, 22]
inactive: outcome [1] | Potency [2] | outcome [4] | Potency [8] > 20.6 µM | Potency [9] > 20.6 µM | Potency [5] | outcome [6] | activity change, negative = inhibition [7] 1.8% | Potency [10]

C[C@@]12C=CC(=O)C=C1CC[C@@H]1[C@@H]2[C@H](O)C[C@]2(C)[C@@H]1CC[C@]2(O)C(=O)CO
-3.94%: max response [7, 22]
2.46%: max response [7, 21]
inactive: outcome [1] | Potency [2] | activity change, negative = inhibition [3] -7.95% | outcome [4] | activity change, negative = inhibition [7] -5.21% | Potency [10]
